Measurements reported in PubChem BioAssay AID1159580 (chemical genetic matrix, 2015).
Hit rate of the full screen: of about 5,500 compounds, about 2,000 (36%) were called active. About 18% were inconclusive and are not listed. Rule as the data show it: active = normalized growth mostly below about 0.91 (no sharp cut-off); inconclusive = no clear call, values can overlap the other calls; inactive = mostly above about 0.92. Some of the results follow.

Assay: chemical genetic growth profiling, strain panel (AID 1159580);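 also: tested at 20 µM; growth read once vehicle control cultures reached saturation at 30 °C; 1 = growth at the plate median or of vehicle wells; lower values mean less growth of the strain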
Settings: S. cerevisiae deletion strains, growth OD

Measured: normalized growth

CC1CN(S(=O)(=O)c2cccc3cnccc23)CCN1 (stereo not drawn)
inactive: locus YAL040C, strain CLN3, stronger effect = lower value 1.01 | locus YCL061C, strain MRC1 (second series), stronger effect = lower value 1.01 | locus YDR363W, strain ESC2, stronger effect = lower value 1.02 | locus YER002W, strain NOP16, stronger effect = lower value 1 | locus YGR078C, strain PAC10, stronger effect = lower value 1.02 | locus YJR075W, strain HOC1, stronger effect = lower value 0.996 | locus YMR307W, strain GAS1, stronger effect = lower value 0.997 | locus YNL128W, strain TEP1, stronger effect = lower value 1.01 | locus YNL153C, strain GIM3, stronger effect = lower value 1.01 | locus YNL175C, strain NOP13, stronger effect = lower value 1.01 | locus YNL197C, strain WHI3, stronger effect = lower value 1.01 | locus YNL224C, strain SQS1, stronger effect = lower value 1.03 | locus YNL322C, strain KRE1, stronger effect = lower value 0.999 | locus YOR083W, strain WHI5 (second series), stronger effect = lower value 1.02 | locus YPL055C, strain LGE1, stronger effect = lower value 1.02 | locus YPL241C, strain CIN2, stronger effect = lower value 1

NC(=O)c1ccc(N)nc1
inactive: locus YAL021C, strain ccr4, stronger effect = lower value 0.994 | locus YAL026C, strain drs2, stronger effect = lower value 1.01 | locus YAL030W, strain snc1, stronger effect = lower value 0.982 | locus YBR009C, strain hhf1, stronger effect = lower value 0.99 | locus YBR023C, strain chs3, stronger effect = lower value 0.995 | locus YBR171W, strain sec66, stronger effect = lower value 1.02 | locus YBR231C, strain swc5, stronger effect = lower value 0.989 | locus YBR279W, strain paf1, stronger effect = lower value 0.982 | locus YCL011C, strain gbp2, stronger effect = lower value 1 | locus YCL016C, strain dcc1, stronger effect = lower value 1 | locus YCL069W, strain vba3, stronger effect = lower value 1.01 | locus YCR088W, strain abp1, stronger effect = lower value 1.01 | locus YDL005C, strain med2, stronger effect = lower value 0.987 | locus YDL040C, strain nat1, stronger effect = lower value 0.988 | locus YDR001C, strain nth1, stronger effect = lower value 1.01 | locus YDR069C, strain doa4, stronger effect = lower value 0.981 | locus YDR137W, strain rgp1, stronger effect = lower value 1 | locus YDR159W, strain sac3, stronger effect = lower value 0.978 | locus YDR195W, strain ref2 0.942 | locus YDR297W, strain sur2, stronger effect = lower value 0.999 | locus YDR334W, strain swr1, stronger effect = lower value 0.99 | locus YDR335W, strain msn5, stronger effect = lower value 1 | locus YDR392W, strain spt3, stronger effect = lower value 1 | locus YEL003W, strain gim4, stronger effect = lower value 1 | locus YEL037C, strain rad23, stronger effect = lower value 1.01 | locus YEL061C, strain CIN8 (second series), stronger effect = lower value 1 | locus YER015W, strain faa2, stronger effect = lower value 0.997 | locus YER016W, strain bim1, stronger effect = lower value 0.997 | locus YER111C, strain swi4, stronger effect = lower value 1.01 | locus YER155C, strain BEM2 (second series), stronger effect = lower value 1.01 | locus YFR010W, strain ubp6, stronger effect = lower value 1 | locus YGL167C, strain pmr1, stronger effect = lower value 0.999 | locus YGL173C, strain kem1, stronger effect = lower value 0.993 | locus YGL227W, strain vid30, stronger effect = lower value 1.01 | locus YGL240W, strain doc1, stronger effect = lower value 1 | locus YGL253W, strain hxk2, stronger effect = lower value 1.01 | locus YHR013C, strain ard1, stronger effect = lower value 0.979 | locus YHR027C, strain rpn1, stronger effect = lower value 0.998 | locus YHR030C, strain SLT2, stronger effect = lower value 1.03 | locus YHR079C, strain IRE1, stronger effect = lower value 1.02 | locus YHR142W, strain chs7, stronger effect = lower value 1.01 | locus YJL092W, strain hpr5, stronger effect = lower value 1 | locus YJL095W, strain BCK1 (second series), stronger effect = lower value 0.989 | locus YJL095W, strain BCK1, stronger effect = lower value 1.03 | locus YJL115W, strain asf1, stronger effect = lower value 1 | locus YJL129C, strain trk1, stronger effect = lower value 1.01 | locus YJL154C, strain vps35, stronger effect = lower value 0.995 | locus YJL164C, strain tpk1, stronger effect = lower value 0.978 | locus YJL166W, strain qcr8, stronger effect = lower value 1.01 | locus YJR066W, strain TOR1, stronger effect = lower value 0.951 | locus YKL160W, strain elf1, stronger effect = lower value 0.975 | locus YKR026C, strain gcn3, stronger effect = lower value 1.01 | locus YKR091W, strain srl3, stronger effect = lower value 0.997 | locus YLL001W, strain dnm1, stronger effect = lower value 1.01 | locus YLL026W, stronger effect = lower value 0.999 | locus YLL041C, strain sdh2, stronger effect = lower value 1 | locus YLR027C, strain aat2, stronger effect = lower value 1.01 | locus YLR113W, strain HOG1, stronger effect = lower value 1.02 | locus YLR221C, strain rsa3, stronger effect = lower value 0.995 | locus YLR258W, strain gsy2, stronger effect = lower value 1 | locus YLR262C, strain YPT6 (second series), stronger effect = lower value 1.01 | locus YLR320W, strain mms22, stronger effect = lower value 0.995 | locus YLR342W, strain FKS1, stronger effect = lower value 0.996 | locus YLR357W, strain rsc2, stronger effect = lower value 0.967 | locus YLR370C, strain arc18, stronger effect = lower value 1 | locus YLR384C, strain iki3, stronger effect = lower value 0.986 | locus YML120C, strain ndi1, stronger effect = lower value 0.987 | locus YMR058W, strain fet3, stronger effect = lower value 0.999 | locus YMR125W, strain sto1, stronger effect = lower value 1.01 | locus YMR129W, stronger effect = lower value 0.983 | locus YMR205C, strain PFK2, stronger effect = lower value 0.998 | locus YMR231W, strain pep5, stronger effect = lower value 1 | locus YNL071W, strain lat1, stronger effect = lower value 0.99 | locus YNL183C, strain NPR1, stronger effect = lower value 0.961 | locus YNL209W, strain ssb2, stronger effect = lower value 0.996 | locus YNL248C, strain rpa49, stronger effect = lower value 1.01 | locus YNL322C, strain KRE1 (second series), stronger effect = lower value 0.986 | locus YNR049C, strain mso1, stronger effect = lower value 1.01 | locus YOR001W, strain rrp6, stronger effect = lower value 0.997 | locus YOR070C, strain gyp1, stronger effect = lower value 0.993 | locus YOR080W, strain dia2, stronger effect = lower value 0.993 | locus YOR083W, strain WHI5, stronger effect = lower value 1 | locus YOR106W, strain vam3, stronger effect = lower value 1.01 | locus YOR231W, strain MKK1, stronger effect = lower value 1.05 | locus YOR265W, strain rbl2, stronger effect = lower value 0.993 | locus YOR270C, strain vph1, stronger effect = lower value 1.02 | locus YOR290C, strain snf2, stronger effect = lower value 1.01 | locus YPL051W, strain arl3, stronger effect = lower value 0.993 | locus YPL078C, strain atp4, stronger effect = lower value 1 | locus YPL106C, strain sse1, stronger effect = lower value 0.992 | locus YPL240C, strain hsp82, stronger effect = lower value 0.993 | locus YPL256C, strain CLN2, stronger effect = lower value 1.03
